Many of the other results were omitted from the sample, so hits are more common in it than they were.
Pf Dd2 growth = blocks in vitro growth of P. falciparum Dd2. hit rate 4.3% among 120,000. Potency, µM (highest dose often 28.9 µM), for inactives: top-dose activity, negative = inhibition, most hits filed as inhibitors. P. falciparum Dd2 growth, SYBR Green, 72 h; active = well fitted inhibition curve with a large enough effect;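 also: plate controls were DMSO vehicle for no effect and reference drug for full effect; nearly all actives have a fitted effect of over 65% in size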
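Infected erythrocytes (Dd2, 0.3% parasitemia, 2.5% hematocrit final) are added to compound in RPMI-1640/Albumax II medium, grown 72 h at 37C in low oxygen, then lysed with saponin/Triton-X containing SYBR Green and read by fluorescence.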
* = called active by the depositor; i = inactive; [ ] = another dose, or the depositor's remark. Potency is read from the fitted curve at half-maximal effect.

SMILES	Pf Dd2 growth
CN1C(=O)CC(C(=O)O)C12CCN(C(=O)Nc1ccccc1)CC2 (centres undefined)	3%
CC(C)c1noc(C2CCN(C(=O)Cn3ccc4ccccc4c3=O)CC2)n1	2%
CS(=O)(=O)N1C[C@H]2CCN(Cc3cc(F)ccc3F)C[C@H]21	-13%
COc1cccc(-c2cc(C3CCN(C(=O)Nc4cccc(Cl)c4C)CC3)[nH]n2)c1	i
Cc1cc(C)cc(Nc2nc(-c3ccccc3F)no2)c1	13µM*
COc1cc(C2c3c(-c4cc(C)ccc4O)n[nH]c3C(=O)N2CCCO)ccc1OCCC(C)C (centres undefined)	3.2µM*
CCOc1ccc(CCNC(=O)Cn2nnc(-c3ccccc3)n2)cc1OCC	-9%
CCC(=O)N1c2ccccc2CC1C(=O)NCCCN1CCN(c2ccc(OC)cc2)CC1 (centres undefined)	7%
C=CCS(=O)(=O)NCc1cccnc1N1CCN(c2ccccc2OC)CC1	-3%
c1cn(-c2ccc(Oc3nn[nH]n3)cc2)c(-c2cc3n(n2)CCCNC3)n1	-1%
COC[C@@H]1CN(C(=O)Cc2ccc(OC)cc2)C[C@H]1c1ccncc1	-17%
COc1ccc(Cl)cc1-c1ccc2c(c1)C(=O)N1C[C@H](O)C[C@H]1C(=O)N2	-5%[44.1 µM]
O=C1Nc2ccc(-c3ccc4c(c3)OCO4)cc2C(=O)N2CCN(C(=O)COc3ccccc3)C[C@H]12	i
COc1ccc(CCC(=O)N2CC(F)(F)C[C@H]2c2nnc(C)o2)cc1	i
CCOc1ccc2c(c1)NC(c1ccc(OCC)c(OCC)c1)=NC(c1ccc(F)cc1)=N2	13µM*
CN(C)c1ccc(C(=O)N2CCCN(c3cc(-c4ccc(F)cc4)[nH]n3)CC2)cc1	i
COc1ccccc1NC(=O)c1c(NC(=O)c2ccccc2F)sc2c1CCC2	49%
CCn1c(=O)n(CC)c2cc(N3CCCCC3)c(NC(=O)Nc3ccccc3Cl)cc21	10µM*
O=C(O)COCC(=O)N[C@H]1CCN2C(=O)c3cc(-c4ccccc4)ccc3NC(=O)[C@H]12	-19%[44.1 µM]
c1cncc(C2=NOC3(CCN(CC4CCCCC4)CC3)C2)c1	22%
Cn1ccnc1CN1CCCC12CCN(c1ccc(C(F)(F)F)cn1)CC2	i
Cc1cccc(N2C(=O)CSC23C(=O)N(C)c2ccccc23)c1 (centres undefined)	i
COCCCNc1ccc2nnc(-c3ccccn3)n2n1	5%[44.1 µM]
COc1ccc(NC(=O)Cn2c(N(C)Cc3ccccc3)nc(C)cc2=O)cc1Cl	-4%
CCN(CC1CCCN(CCc2cccc(OC)c2)C1)C(=O)CN1CCCC1=O (centres undefined)	-11%
SMILES	Pf Dd2 growth
CC1CCC(NC(=O)C2CCN(c3cc(C(F)(F)F)ncn3)CC2)CC1 (centres undefined)	-1%
COc1ccc(CCN2CCCC(CN(C)C(=O)c3cnn(C(C)C)c3)C2)cc1 (centres undefined)	i
COc1ccc(CN2CCC(N3CCOCC3=O)CC2)cc1	13%
CC(C)NC(=O)c1ccc(-c2nnc3ccc(NC(=O)C4CCC4)cn23)cc1	4µM*
Cc1c(C(=O)N(C)C)sc2c1c(=O)n(-c1ccc(F)cc1)c(=O)n2Cc1ccccc1C#N	i
COc1ccc(Cl)cc1C(=O)NCC(c1ccc(N(C)C)cc1)N1CCOCC1 (centres undefined)	33%[5.79 µM]
CC(=O)c1ccc(NC(=O)CC2Sc3ccccc3NC2=O)cc1 (centres undefined)	i
COc1ccc(C2Cn3cnc(C(=O)N4CCC(C(=O)Nc5ccccc5F)CC4)c3CO2)cc1 (centres undefined)	11µM*
CCc1ccc(S(=O)(=O)c2cn(C)c3ccc(C)cc3c2=O)cc1	i
COc1cc(NC(=O)Cn2c(-c3ccc(F)cc3)nc(C)c(CCO)c2=O)cc(OC)c1	11µM*
CC(C)c1ccc(C2c3c(-c4ccccc4O)n[nH]c3C(=O)N2Cc2ccncc2)cc1 (centres undefined)	13µM*
COc1ccc(N2C(=O)CSC23C(=O)N(C)c2ccccc23)cc1Cl (centres undefined)	19%
CC(C)COc1ccc(C(=O)NCC2(N3CCN(C)CC3)CCCCC2)cc1	10µM*
N[C@@H](Cc1ccccc1)C(=O)N1CCC2(CC1)C(=O)NCN2C(=O)C1CCCC1	-14%
CC(C)Oc1ccc(CNC(=O)CCCN2C(=O)CCn3nc(-c4cccn4C)cc32)cc1	4%
CN(Cc1ccccc1)C(=O)C(=O)Nc1ccc2nc3n(c(=O)c2c1)CCCCC3	i
O=C(Nc1ccc(O)c(-c2nc3ccccc3o2)c1)c1cccs1	36%
Cc1ncsc1CCC(=O)N[C@H](c1cccs1)C1CC(O)C1 (some centres undefined)	-13%
Cc1cc(C)n(CCC(=O)N2CCC(Cc3nc(-c4ccccc4)n[nH]3)CC2)n1	i
N#Cc1ccc(CN2CCCC3(CNc4ccccc4[S+](=O)([O-])N3)C2)cc1 (centres undefined)	i
CN1C(=O)CO[C@H]2CN(Cc3c[nH]c4ccccc34)C[C@H]21	i
O=C(CC1N=C2c3ccccc3N=C(SCc3ccc(Cl)cc3)N2C1=O)NCc1cccs1 (centres undefined)	92%
COc1ccc(Nc2cc(C(=O)NCc3ccccc3)c3ccccc3n2)c(OC)c1	-13%
O=C(CSc1nnc(-c2ccccc2Br)n1-c1ccccc1)c1ccc(F)cc1	-7%
CCc1cccc(NC(=O)c2oc3ccc4c(c3c2C)C(=O)CC(C)(C)O4)c1	10µM*
SMILES	Pf Dd2 growth
CCC(CC)C(=O)N1C[C@@H](CO)[C@H](c2nc(COC)no2)C1	18%
COCCn1c(CN(C)C(C)c2ccccn2)cnc1S(=O)(=O)CCC(C)C (centres undefined)	0%
O=C(CCCn1c(=O)c2cccn2c2cccnc21)NCc1ccccc1Br	-17%
CC1(C(=O)Nc2ccccc2)CN(Cc2ccccc2)Cc2ccc(N3CCOCC3)nc21 (centres undefined)	i
CN(C)c1ccc(CN2CCC(c3nc4ncccc4[nH]3)C2)cc1 (centres undefined)	-7%
Cn1c(=O)n(C)c2cc(NS(=O)(=O)c3ccccc3)c(NCc3ccccc3)cc21	-23%
Cc1ccc(O)c(C(CC(=O)NCC2(c3ccccc3)CCCC2)c2ccccc2)c1 (centres undefined)	10µM*
Cc1ccc(CNC(=O)c2ccc3c(c2)N(C)C2CCCN2C3=O)cc1C (centres undefined)	i
O=C(CCCc1ccccc1)N1CCC(c2noc(-c3ccccc3)n2)C1 (centres undefined)	6%[5.79 µM]
NC(=O)[C@@H]1CCCN1C(=O)C1CCN(c2nc(-c3ccccc3)nc3c2CCC3)CC1	-20%
COc1ccccc1C(=O)NCc1nnc2n1C(C(=O)O)CC2 (centres undefined)	-28%
CC(=O)NC1(C)CCN(Cc2ccccc2-c2cccc(C(C)=O)c2)C1 (centres undefined)	i
O=C1NC(=NC2CCCCC2)C2(CCN(Cc3ccccc3)CC2)N1c1cc(F)cc(F)c1	60%
CCOc1cccc2sc(N3CCN(C(=O)c4ccco4)CC3)nc12	i
CC(=O)Nc1ccc(CN2CCC(c3nc4ccc(F)cc4c(=O)[nH]3)CC2)cc1	-23%
Fc1ccc(C2Cn3nnc(-c4nc(-c5ccccc5Cl)no4)c3CO2)cc1 (centres undefined)	-8%
